The results in this text go back to ChEMBL document CHEMBL3433997, “St. Jude Leishmania screening dataset” (2016).

Usually inhibition stands for the drop in the measured response relative to a control, in per cent.

Type in all cases: functional
For assay [1], the target named is Solute carrier family 2, facilitated glucose transporter member 1 (Homo sapiens) (UniProt P11166). Briefly: ST_JUDE_LEISH: Cytotoxicity at 2uM final concentration against transgenic Leishmania Mexicana promastigotes LmGLUT1 that are glucose transport deficient and complemented with the human glucose transporter GLUT1. Activity is measured by DNA content using SYBR green in vitro.
Sequence of Solute carrier family 2, facilitated glucose transporter member 1 (Homo sapiens) (P11166 whole entry): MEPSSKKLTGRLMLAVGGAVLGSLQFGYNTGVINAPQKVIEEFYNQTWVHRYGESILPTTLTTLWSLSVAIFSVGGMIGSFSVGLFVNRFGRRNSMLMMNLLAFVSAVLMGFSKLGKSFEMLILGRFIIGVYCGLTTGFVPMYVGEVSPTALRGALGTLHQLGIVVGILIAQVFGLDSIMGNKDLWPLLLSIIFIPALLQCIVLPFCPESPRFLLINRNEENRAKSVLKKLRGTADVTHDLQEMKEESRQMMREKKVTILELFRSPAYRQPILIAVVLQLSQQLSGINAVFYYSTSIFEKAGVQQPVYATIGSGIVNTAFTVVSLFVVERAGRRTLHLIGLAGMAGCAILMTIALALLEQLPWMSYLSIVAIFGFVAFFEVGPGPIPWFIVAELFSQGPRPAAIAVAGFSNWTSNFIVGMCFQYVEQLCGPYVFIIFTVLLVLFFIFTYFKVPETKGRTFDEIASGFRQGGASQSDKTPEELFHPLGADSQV

Assay [2] concerns the target Hexose transporter 1 (Plasmodium falciparum) (UniProt O97467). Briefly: ST_JUDE_LEISH: Cytotoxicity at 2uM final concentration against transgenic Leishmania Mexicana promastigotes LmPfHT that are glucose transport deficient and complemented with the Plasmodium falciparum hexose transporter. Activity is measured by DNA content using SYBR green in vitro.
For assay [3], the target named is Glucose transporter (Leishmania mexicana) (UniProt O61059). Put plainly: ST_JUDE_LEISH: Cytotoxicity at 2uM final concentration against transgenic Leishmania Mexicana promastigotes LmGT2 that are glucose transport deficient and complemented with the L. Mexicana glucose transporter 2. Activity is measured by DNA content using SYBR green in vitro.

SMILES strings stand for the structures. Several values for one entry are separate records, joined by “and”; a condition that tells them apart may be missing. Equal values may be shown once.

`Cc1cc(N[C@@H](CC(C)C)C(=O)NCc2cccs2)nc(Nc2ccccc2)n1`: the inhibition in assay [1] stood at 5.66%; in assay [2] it was 3.95%; in assay [3], 2.84%.

For the compound `COc1ccc(CCn2c(=N)c(C(=O)NCc3ccccc3)cc3c(=O)n4ccccc4nc32)cc1`, the inhibition in assay [1] stood at 12.9%; in assay [2], 12.8%; in assay [3], 8.6%.

On to `Cc1ccc(-c2cc(C(=O)Nc3ccc(S(=O)(=O)N(C)Cc4ccccc4)cc3)[nH]n2)c(O)c1`, for which the inhibition in assay [1] is 0.95%; in assay [2], 0.3%; in assay [3], 1.49%.

`O=C(NCCc1ccccc1)N(Cc1ccccc1-c1ccc(CNC2CCCC2)cc1)C1CCN(Cc2ccccc2)CC1`: the inhibition worked out at 7.74% in assay [1], 7.15% in assay [2] and 5.58% in assay [3].

Consider `Clc1cc(Cl)cc(Nc2ccnc(Nc3cc(Cl)cc(Cl)c3)n2)c1`, for which the values for the inhibition in assay [1], in assay [2] and in assay [3] were 4.6%, 2.75% and 2.57%, respectively.

Turning to `Cc1c(N)ccc2[nH]c(-c3ccc(N)cc3)nc12`, the inhibition in assay [1] was 3.21%; in assay [2], 4.3%; in assay [3], 2.89%.

As to `O=C(NCc1ccccc1)c1ccc(C(=O)NCC2CNCCO2)cc1` (stereo not drawn), the inhibition in assay [1] was 5.08%; in assay [2], 6.24%; in assay [3], 9.54%.

Consider `COc1cccc(-c2cc(C(=O)NC3CCC(N4CCC(c5ccccc5C)CC4)CC3)[nH]n2)c1` (stereo not drawn), for which the inhibition in assay [1] was 6.55%; in assay [2], 14.6%; in assay [3], 5.13%.

Consider `COc1ccc(NC(=O)[C@H](CC(C)C)Nc2cc(C)nc(NCCc3ccccc3)n2)cc1`, for which the inhibition was 3.57% in assay [1], 3.69% in assay [2] and 1.94% in assay [3].

On to `CN(C)C(CNC(=O)c1cc(-c2ccncc2)c(-c2ccc(NC(=O)Nc3cccc(F)c3)cc2)o1)c1ccccc1` (stereo not drawn), for which the inhibition in assay [1] was 0.98%; in assay [2], 0.71%; in assay [3], 0.6%.

For `O=C(Nc1ccc2c(c1)CCC2)c1cccc(CN2CCCN(Cc3cccc(O)c3)CC2)c1`, the inhibition was 1.77% in assay [1], -2.6% in assay [2] and -0.46% in assay [3].

With `Cc1ccccc1C1CCN(C2CCC(NC(=O)c3cc(-c4ccc(Cl)cc4)cs3)CC2)CC1` (stereo not drawn), the inhibition was 2.23% in assay [1], 3.13% in assay [2] and -2.52% in assay [3].

On to `CCOC(=O)c1ccc(NC(=O)NC2CCN(CCCCCNC(=O)/C=C/c3ccc(Cl)c(Cl)c3)C2)cc1` (stereo not drawn), for which the inhibition in assay [1] is 2.05%; in assay [2] it was 0%; in assay [3] it was 0.92%.

For `Cn1c(Nc2cc(C(C)(C)C)on2)nc2cc(Nc3ccnc(Nc4cccc(S(=O)(=O)N5CCOCC5)c4)n3)ccc21`, the inhibition in assay [1] was 5.63%; in assay [2] it was 2.67%; in assay [3] it was -0.88%.

On to `COc1nc(-n2ccc(=N)cc2)nc2ccccc12`, for which the inhibition in assay [1] stood at 12.2%; in assay [2], 13.4%; in assay [3] it was 2.63%.

As for `COc1c(C2CCN(CCCCNC(=O)c3ccc(-c4ccc(C#N)cc4)nc3)CC2)ccc2c1CCCC2`, the inhibition in assay [1] turned out to be 1.52%; in assay [2], 2.03%; in assay [3], 0.52%.

With `Cn1c(NC(=O)C2CCCN(C(=O)c3ccc(O)c(-c4ccc(Cl)c(Cl)c4)c3)C2)nc2ccccc21` (stereo not drawn), the inhibition in assay [1] was 0.08%; in assay [2] it was -0.09%; in assay [3], -7.08%.

Regarding `COc1ccc(-c2cnc(NCc3ccccc3)nc2)cc1CNC1CCN(C)CC1`, the values for the inhibition in assay [1], in assay [2] and in assay [3] were -0.17%, 1.06% and -0.94%, respectively.

On to `CN(CC(=O)Nc1ccc(F)c(F)c1F)c1ncnc2sc(-c3ccccc3)cc12`, for which the inhibition in assay [1] amounted to 3.92%; in assay [2], 4.09%; in assay [3], 2.74%.

As for `O=C(Nc1cccc(CN2CCCN(Cc3cccc(O)c3)CC2)c1)c1ccc2ccccc2c1`, the inhibition in assay [1] is 1.01%; in assay [2] it was 1.53%; in assay [3], -2.82%.

Take `CN(C)C(=O)CCCn1c(CNCCCNc2cc(=O)c3ccccc3[nH]2)cc2c(Cl)cc(Cl)cc21`: the inhibition in assay [1] is 0.57%; in assay [2], 2.54%; in assay [3], 2%.

On to `Fc1ccc2[nH]c(-c3cccc(-c4cccc(CNCc5cnn(-c6ccccc6)n5)c4)c3)nc2c1`, for which the inhibition was determined as 6.56% in assay [1], 8.75% in assay [2] and 7.46% in assay [3].

For the compound `CCn1cc(C=C2Oc3c(ccc(O)c3CN3CCCCC3)C2=O)c2ccccc21`, the inhibition in assay [1] is 5.49%; in assay [2], 4.09%; in assay [3], 3.27%.

On to `O=C(NC1CCN(Cc2ccccc2)CC1)c1csc2nc(-c3ccc(Cl)cc3)cn12`, for which the inhibition was 4.09% in assay [1], 2.67% in assay [2] and 2.02% in assay [3].

In the case of `O=C(Nc1ccc(Cl)cc1)c1cccc2nc(C(F)(F)F)[nH]c12`, the inhibition in assay [1] stood at 9.28%; in assay [2], 9.14%; in assay [3], 5.94%.

Take `CCN(CC)Cc1ccc2c(=O)cc(CCc3cccc(F)c3F)n(CC(=O)N(Cc3ccc(-c4ccc(C(F)(F)F)cc4)cc3)C(C)C)c2c1`: the figures for the inhibition in assay [1], in assay [2] and in assay [3] were 1.44%, 2% and -0.21%, respectively.

For `CCOc1ccccc1CNc1nccc(NCc2ccc(Cl)cc2Cl)n1`, the inhibition is 31.3% in assay [1], 21.2% in assay [2] and 9.92% in assay [3].

For `Cc1cc(-c2ccc(CN3Cc4ccccc4C3)cc2)ccc1S(=O)(=O)NCCN1CCCC1`, the inhibition was determined as 40.3% in assay [1], 17.2% in assay [2] and 11% in assay [3].

For `C[C@H](CNc1ccnc(Nc2ccc3[nH]c(=O)[nH]c3c2)n1)c1ccccc1`, the inhibition in assay [1] is -1.01% and -1.44%; in assay [2], -0.33% and -0.77%; in assay [3], -0.13% and 0.71%.

On to `CC1CCCN(Cc2c(O)ccc3c(O)c(-c4nc5ccccc5s4)c(=N)oc23)C1` (stereo not drawn), for which the inhibition in assay [1] is 3.47%; in assay [2], 8.25%; in assay [3], 0.96%.

Take `COc1cc(C(C)C)ccc1N1CCN(CCCCNC(=O)c2ccc(NC(=O)c3ccc(Cl)cc3)cc2)CC1`: the inhibition was 4.1% in assay [1], 1.59% in assay [2] and 2.26% in assay [3].

On to `O=C(Cn1c(CCc2cccc(F)c2F)nc(=O)c2cccnc21)N(Cc1ccc(-c2ccc(C(F)(F)F)cc2)cc1)C1CCN(C2CCOCC2)CC1`, for which the inhibition in assay [1] stood at 2.69%; in assay [2], 1.35%; in assay [3], 1.43%.

Turning to `O=C(NCC1CCC(C(=O)NCc2cccc(C(F)(F)F)c2)CC1)c1ccc(O)c(-c2ccc(Cl)c(Cl)c2)c1` (stereo not drawn), the inhibition was found to be 0.99% in assay [1], 2.82% in assay [2] and 2.98% in assay [3].

Regarding `CC1(CCc2ccccc2)N=C(N)N=C(N)C1c1ccc(Cl)c(Cl)c1` (stereo not drawn), the inhibition in assay [1] turned out to be 9.55%; in assay [2], 9.47%; in assay [3] it was 8.62%.

For `O=C(Nc1ccccc1)Nc1cccc(-c2nn3c(OCC4CCCCN4)cccc3c2-c2ccncc2)c1` (stereo not drawn), the inhibition in assay [1] turned out to be 5.24%; in assay [2], 1.67%; in assay [3] it was 1.3%.

For `Cc1cc(F)ccc1N(c1nc(-c2cc(Cl)ccc2Cl)cs1)C1CCNC1` (stereo not drawn), the inhibition in assay [1] is 8.82%; in assay [2] it was 7.41%; in assay [3], 4.16%.
